Only some compounds are listed: those with a hit (about 4.8% of all), similar ones and a draw of the others.
USP2a block – blocks human ubiquitin-specific protease USP2a; O75604; USP2 core, Ub-CHOP2 coupled fluorogenic reporter, 485/531; actives 0.01% (n = 330,000); Potency, µM (series often up to 38.3 µM), for the others: at the highest dose activity change, negative = inhibition, most hits filed as inhibitors;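 further: potency means the concentration at half of the fitted maximal effect; plate controls were DMSO wells for no effect and full inhibition by NEM control for full effect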
Target sequence (O75604 whole entry, looked up): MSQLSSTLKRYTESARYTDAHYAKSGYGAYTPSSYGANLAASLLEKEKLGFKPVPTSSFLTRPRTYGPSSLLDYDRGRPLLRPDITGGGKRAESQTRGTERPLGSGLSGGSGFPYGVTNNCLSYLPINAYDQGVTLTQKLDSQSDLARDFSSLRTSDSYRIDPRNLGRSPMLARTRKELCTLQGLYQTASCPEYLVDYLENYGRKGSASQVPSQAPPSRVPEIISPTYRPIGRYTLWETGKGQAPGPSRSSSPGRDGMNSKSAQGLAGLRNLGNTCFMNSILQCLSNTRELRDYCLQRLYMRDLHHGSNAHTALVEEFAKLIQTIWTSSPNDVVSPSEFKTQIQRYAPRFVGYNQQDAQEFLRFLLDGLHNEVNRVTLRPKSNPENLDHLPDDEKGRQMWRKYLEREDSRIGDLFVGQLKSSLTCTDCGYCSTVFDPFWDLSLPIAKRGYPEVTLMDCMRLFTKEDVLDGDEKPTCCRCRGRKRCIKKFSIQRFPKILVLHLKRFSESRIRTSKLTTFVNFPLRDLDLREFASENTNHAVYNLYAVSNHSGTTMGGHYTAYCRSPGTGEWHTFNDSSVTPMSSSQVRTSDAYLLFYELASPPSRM
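Deubiquitinase activity read as fluorescence (485/531 nm) after Ub-CHOP2 cleavage activates the enterokinase reporter on its substrate; USP2 core 10nM, Ub-CHOP2 and substrate 25nM each, 30min compound preincubation then 60min RT; data normalized to NEM, curves fitted.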
ATXN2 expr inh – inhibitors of ATXN2 expression; HEK-293 ATXN2-luciferase reporter, luminescence, 24 h; Potency, µM (series often up to 57 µM), for the others: top-dose activity change, negative = inhibition, actives largely listed as inhibitors; actives 0.72% (n = 360,000); AID 1745845; further: potency means the concentration at half of the fitted maximal effect; on the % scale 0 is the no-effect control and ±100 the full control effect; nearly all actives have a fitted effect of over 55% in size
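qHTS (up to 57 uM final) was run with 24 h compound exposure of reporter cells at 37 °C. Each well was multiplexed: SteadyGlo luminescence measured ATXN2-luciferase expression after a fluorogenic Gly-Phe-AFC viability readout (25 uM final).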
S2 tox – reduces viability in counter-screen for ATXN expression inhibitors; S2 cells (HEK-293 line with an ATXN2-luciferase reporter) viability, CellTiter-Fluor protease fluorescence, 24 h; Potency, µM (top dose mostly 56.7 µM), most hits filed as cytotoxic; actives 0.49% (n = 400,000); AID 651635; further: potency means the concentration at half of the fitted maximal effect; nearly all actives have a fitted effect of over 40% in size
IL1B secr inh – blocks inflammasome-driven IL-1 beta release; THP-1 LPS/ATP IL-1B secretion, AlphaLISA, 16 h; stronger effect = lower value; activity change, % at 57.5 µM; actives 4.7% (n = 360,000); AID 743279; in the data active means activity change below about -50%; inconclusive means mostly about -30% to -49%; further: on the % scale 0 is the no-effect control and ±100 the full control effect
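THP-1 cells pretreated 1 hr with compounds (up to 57.5 uM final), then stimulated with LPS (250 ng/mL final) plus ATP (1.25 mM final); secreted IL-1B measured by AlphaLISA after 16 hr, decreased signal indicating inhibition.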
USP1 inh – inhibitors of human USP1/UAF1 deubiquitinase; O94782; recombinant USP1/UAF1, Ub-Rhodamine cleavage fluorescence; Potency, µM (highest dose often 57.1 µM), without a hit: at the top dose activity change, negative = inhibition, actives largely listed as inhibitors; actives 0.23% (n = 390,000); AID 743255; further: potency means the concentration at half of the fitted maximal effect; on the % scale 0 is the no-effect control and ±100 the full control effect; nearly all actives have a fitted effect of over 60% in size
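USP1/UAF1 complex (1 nM) preincubated 15 min at room temperature with compound, then Ub-Rho substrate (150 nM final) added. Kinetic fluorescence at 480/540 nm over 6 reads at 60 s intervals; 50 mM HEPES pH 7.8, 0.5 mM EDTA, 0.1 mg/ml BSA, 1 mM TCEP, 0.01% Tween-20.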
Active calls of the source: *; i = inactive; ? = inconclusive; . = no result given; ! = not active in a repeat; [ ] = dose if it differs, or a comment. Unless noted, the call rests on the fitted dose curve; in most records, active means well fitted curve in the direction sought with a large enough effect; inconclusive means small, poorly fitted or top-dose-only effect, or another doubt; inactive means no such curve, though single readings can be large; an effect the other way counts as inactive or inconclusive.

SMILES	USP2a block	ATXN2 expr inh	S2 tox	IL1B secr inh	USP1 inh
CC1CCC(C(C)C)C(OC(=O)Cn2c(COc3ccccc3)[n+](C)c3ccccc32)C1 (centres undefined)	-5%	?	25µM*	-105*	-13%
CC(C)CC(N)c1csc(NC(=O)Nc2ccccc2-c2ccccc2)n1 (centres undefined)	.	-27%	25µM*	?	.
COc1ccc(CCNc2nc3c(c(=O)n(C)c(=O)n3C)n2Cc2ccc(F)cc2)cc1OC	.	-17%	?	.	-21%
Clc1ccc(COC(Cn2ccnc2)c2ccc(Cl)cc2Cl)cc1 (centres undefined)	-14%	35µM*!	?	0	-34%
CCC(CC)(CNC(=O)CCCO)c1cccc(OC)c1	.	9%	i	.	.
O=C1/C(=C/c2cccc([N+](=O)[O-])c2)N2CCC1CC2	-2%	1%	i	-68*	-11%
CC(C)c1oc(=O)cc2c1[C@@H](O)[C@H]1OC(=O)[C@@]3(C)CC[C@@H](O)[C@@]2(C)C13 (some centres undefined)	3%	13µM*	?	62	4%
O=c1c2ccccc2[se]n1-c1ccccc1	3%	?	?	-114*	-4%
COc1ccc(CC(=O)Nc2ccc(C#N)c(Cl)c2)cc1S(=O)(=O)N1CCOCC1	2%	-6%	i	-13	-12%
CC(N)Cc1c[nH]c2ccc(O)cc12 (centres undefined)	.	-1%	i	0	-20%
O=[N+]([O-])/N=C1\NCCN1Cc1ccc(Cl)nc1	.	8%	i	.	.
Cn1c(=O)n(C)c2cc(CNCCc3ccc(F)cc3)ccc21	.	-28%	?	.	12%
NNc1ccccc1	.	9%	i	.	.
O=C(Oc1ccc2ccc(OC(=O)N3CCCCCC3)cc2c1)N1CCCCCC1	0%	-11%	?	22	-12%
Cc1ccc(NC(=O)c2cc(-c3cc(Cl)ccc3C)n[nH]2)cc1NS(C)(=O)=O	.	?	10µM*	-14	.
O=C(NCCCl)Nc1ccccc1NS(=O)(=O)c1cccs1	2%	0%	?	13	-19%
COc1cc(CC(C)N)cc2c1OCO2 (centres undefined)	.	-11%[116 µM]	i	.	.
COc1ccc(C(CNC(=O)Cc2ccc(Cl)c(Cl)c2)N(C)C)cc1 (centres undefined)	0%	109%	i	-51*	-16%
O=c1c2ccccc2nc(/C=C/c2ccccc2O)n1-c1ccccc1O	7%	.	.	.	.
CCOC(=O)C1(CCc2ccccc2)CCN(Cc2csc(C(C)=O)c2)CC1	0%	-25%	i	-1	-9%
CNC(=O)Nc1ccc(C(=O)N/N=C\C23CC[C@@H](O)CC2(O)CC[C@@H]2[C@@H]3CCC3(C)C(C4=CC(=O)OC4)CCC23O)cc1 (some centres undefined)	0%	?	i	30	-14%
O=C1NC(=O)C(=Cc2ccc(-c3ccc(F)cc3O)o2)C(=O)N1	2%	?	i	-77*	-25%
C[n+]1c2cc(N)ccc2cc2ccc(N)cc21	.	3.2µM*	.	-108*	4µM*!
CC(C)N[C@@H]1CCn2c(=O)[nH]c3cccc(c32)[C@@H]1O	.	4%	.	.	.
O=C1NC(=O)N(c2ccccc2)C(=O)/C1=C/C=C/c1ccco1	19%	.	18µM*	-100*	-12%
OCCNc1c2c(nc3ccccc13)CCCC2	-4%	-16%	i	-28	-7%

Screens as filed in PubChem BioAssay.
